# Data reported in the supplement of paper PMC3334620.
# Over roughly 33,000 sequences, “E-score (-0.5 to 0.5)” has its median near -0.0014; the highest 2% begin near 0.25. Shown is part of a subset that was picked to be rich in the highest values.
# Target: T1, Cad1 (UniProt P24813)
# T1 sequence: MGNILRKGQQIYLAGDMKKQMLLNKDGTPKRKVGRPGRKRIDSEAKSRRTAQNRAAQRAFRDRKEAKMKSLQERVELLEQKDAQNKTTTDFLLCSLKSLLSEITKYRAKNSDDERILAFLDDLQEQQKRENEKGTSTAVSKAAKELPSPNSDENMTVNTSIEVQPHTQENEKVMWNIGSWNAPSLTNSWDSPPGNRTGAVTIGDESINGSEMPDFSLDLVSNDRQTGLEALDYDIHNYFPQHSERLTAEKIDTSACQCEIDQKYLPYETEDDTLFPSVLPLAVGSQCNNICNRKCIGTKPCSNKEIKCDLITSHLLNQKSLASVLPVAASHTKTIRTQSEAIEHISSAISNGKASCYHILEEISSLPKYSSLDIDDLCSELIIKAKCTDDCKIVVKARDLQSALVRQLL
# Assay: PBM E-score (8-mer binding enrichment) (E-score (-0.5 to 0.5)); higher = stronger / more preferred TF binding
# Conditions: protein concentration: 100 nM; construct: GST-full length
# Description: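 Universal 'all 10-mer' protein binding microarrays (Agilent AMADID 015681) probed with GST-tagged S. cerevisiae TFs (full-length or DBD) made by in vitro transcription/translation (PURExpress), about 100-200 nM. Bound TF was detected with fluorescent anti-GST. Each ungapped 8-mer (which stands for itself and its reverse complement) is scored by the PBM enrichment score (E-score), a modified Wilcoxon-Mann-Whitney statistic from -0.5 to +0.5, computed with the Universal PBM Analysis Suite. Scale: above 0.35 generally sequence-specific binding.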
row,Sequence,PBM E-score
1,GTATATAA,0.182
2,CTCACTGA,-0.0364
3,CGATTACA,0.197
4,CCGCGCGC,0.144
5,ATCTCGCA,0.0847
6,ATGTCACG,0.0134
7,ATATATAC,0.317
8,CCTGATCG,-0.0975
9,AGCGCGAA,0.21
10,ATTAATTC,0.304
11,ATGAACTA,0.0699
12,AAGCCGGC,0.149
13,AAATTATC,0.246
14,AGGCAGGG,-0.133
15,AATCGACC,-0.051
16,CCCGCTCC,-0.37
17,CGCGCAGC,0.103
18,CTAATAAA,0.0515
19,AACTAATG,0.283
20,GTAATCTA,0.268
21,ACTTCGCG,0.216
22,ATAAGCAC,0.208

row,Sequence,PBM E-score
1,CTAGCTAG,0.279
2,GTTACATA,0.253
3,AGTCAGGG,-0.148
4,CCTCCAGA,-0.208
5,TTAATCAA,0.199
6,ACATGTAT,0.204
7,CGATCCCA,-0.0615
8,ACAGACCC,-0.211
9,CATCGATA,0.149
10,CGAAAATC,0.259
11,ATACATAC,-0.195
12,AATTATGA,0.297
13,ACAAACTC,0.052
14,TAACTCGA,0.275
15,CATAATTC,0.0611
16,AGCGTAAA,0.0495
17,CACAAGCG,-0.145
18,ATCTCGCC,-0.0589
19,GGTTAGTA,0.219
20,AAACGAAC,0.0751
21,TGCGAAAA,0.266
22,GACTAATA,0.372

row,Sequence,PBM E-score
1,CTTCGTAA,0.0607
2,AAGTAAGA,-0.215
3,GCTTACAC,0.23
4,CTGGCCAC,0.00652
5,ATTTAATA,0.316
6,AGATTACT,0.184
7,CAGCTGAC,0.182
8,AAGTATGG,0.00171
9,ACTCTCGG,-0.0764
10,ATGTCAGA,-0.0566
11,CGACCTAC,-0.126
12,GCTTAGTA,0.344
13,CCTGATTA,0.31
14,GCATTAAA,0.103
15,ATTACACA,0.284
16,CAAGCTTA,0.159
17,ATTGCGCG,0.307
18,GAGTATCA,-0.045
19,CCCGCCGG,-0.00326
20,GTTAATCA,0.318
21,CAAGCACA,-0.0831
22,GCGCATCC,-0.0757

row,Sequence,PBM E-score
1,GTATCAAC,-0.0681
2,GCATTCAA,0.0687
3,ACATAATA,0.178
4,AAAATTGT,0.167
5,TGGCGCAA,-0.0637
6,CCAACGCA,0.0411
7,CCGCGAGA,-0.102
8,CTCAATGC,-0.134
9,GATTAATA,0.354
10,GGCTATTA,0.175
11,AGGATGGG,-0.107
12,AGTGGTAC,-0.103
13,ATGACAAG,0.127
14,ATTACCAA,0.292
15,ATTAAAAC,0.108
16,GATAAATA,0.123
17,GCAACAGC,-0.076
18,CCCACTCA,-0.193
19,AGTGTGAC,-0.0643
20,ATTGTCAC,0.0726
21,AATAAATA,0.313
